# According to PubChem BioAssay:
# Where “and” joins values, the source holds several entries; their conditions need not be identical. Equal entries are not always repeated. Results filed as inconclusive are left out. Calls of active or inactive are those of the source.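 The calls were made as follows, unless noted: active = aptamer binding inhibition above 30%, about 3 SD of noise from non-fluorescent compounds; inactive = inhibition at or below 30%.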
# Tests used:
# [1] = rapamycin-like changes in RPL19A-GFP expression – cell-based, S. cerevisiae, multiplex flow cytometry, primary screen (AID 1862; in the data active = percent of DMSO control GFP below about 86%;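 also: lower values mimic rapamycin by blocking the RPL19A rise seen in DMSO cells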); details: S. cerevisiae RPL19A-GFP strain, flow cytometry fluorescence, 3 h; at 10 µM; stronger effect = lower value
# [2] = TOR pathway GLN3 branch reporter MEP2-GFP changes – S. cerevisiae, multiplex flow cytometry, primary screen (AID 1867;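 active = GFP response, as percent of the DMSO control, above the screen-wide mean plus 3 SD, about 139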;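 also: median GFP channel fluorescence of barcode-gated MEP2-GFP cells measured by flow cytometry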); details: S. cerevisiae MEP2-GFP strain, 3 h, at 10 µM, stronger effect = higher value, 100% means same as DMSO wells
# [3] = TOR pathway RTG branch CIT2 reporter changes – S. cerevisiae, GFP fusion, multiplex flow cytometry, primary screen (AID 1870;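 active = percent response above a set limit, the screen-wide mean plus 3 SD, cut at about 130% in these data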;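 also: barcoded CIT2-GFP strain pooled with four other GFP strains with rapamycin as positive control; median GFP fluorescence per well over plate mean of DMSO wells so 100% = DMSO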); details: S. cerevisiae CIT2-GFP expression, 3 h, at 10 µM, stronger effect = higher value
# [4] = TOR pathway LAP4-GFP level changes – S. cerevisiae, multiplex flow cytometry, primary screen (AID 1873;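 active = GFP signal, as percent of the solvent control, above the screen mean plus 3 SD, about 149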); details: S. cerevisiae LAP4-GFP expression, 3 h, at 10 µM, stronger effect = higher value
# [5] = yeast AGP1-GFP level changes, GLN3 branch – cell-based, multiplex flow cytometry, S. cerevisiae, primary screen (AID 1887;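 active = GFP signal above the screen-wide mean plus 3 SD, that is over about 124.5% of the solvent control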;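 also: AGP1-GFP fusion strain of S. cerevisiae within a five-strain barcoded multiplex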); details: 3 h, at 10 µM, stronger effect = higher value
# [6] = reduced mouse 2C T cell binding to pMHC/ICAM-1 vesicles – MLPCN validation set, flow cytometry, LFA-1/ICAM-1 modulator project, pilot screen (AID 2523;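 active = response below a set limit, under 55% cells CD8-positive and vesicle-bound, and CD8 cells' 90th-percentile brightness under 279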;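 as to vesicle binding response: mean PE anti-B7-1 fluorescence of CD8+ cells relative to row control; 100% = QL9-loaded vesicles with DMSO vehicle in the same plate row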); details: 2C mouse CD8+ T cells, at 7 µM, stronger effect = lower value; double positive events: measured here: CD8+/vesicle+ event percentage
# [7] = molecular target: Integrin beta-1 (Homo sapiens) + Integrin alpha-4 (Homo sapiens) (UniProt P13612+P05556); test: alpha4beta1 integrin LIBS antibody binding reduction – U937 cells, HUTS-21 mAb, flow cytometry, validation set, VLA-4 allosteric modulator project, pilot screen (AID 2674;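 active = inhibition above 50%, about 3 SD of the validation set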;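 also: antibody binding induced by the VLA-4 ligand LDV present at three times its Kd; 0% = LDV ligand with antibody and no compound and 100% = antibody without LDV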); details: HUTS-21 LIBS mAb binding, at 6.7 µM, stronger effect = higher value, binding induced by LDV ligand
# Chain of Integrin beta-1 (Homo sapiens) + Integrin alpha-4 (Homo sapiens) (P05556 whole entry, looked up): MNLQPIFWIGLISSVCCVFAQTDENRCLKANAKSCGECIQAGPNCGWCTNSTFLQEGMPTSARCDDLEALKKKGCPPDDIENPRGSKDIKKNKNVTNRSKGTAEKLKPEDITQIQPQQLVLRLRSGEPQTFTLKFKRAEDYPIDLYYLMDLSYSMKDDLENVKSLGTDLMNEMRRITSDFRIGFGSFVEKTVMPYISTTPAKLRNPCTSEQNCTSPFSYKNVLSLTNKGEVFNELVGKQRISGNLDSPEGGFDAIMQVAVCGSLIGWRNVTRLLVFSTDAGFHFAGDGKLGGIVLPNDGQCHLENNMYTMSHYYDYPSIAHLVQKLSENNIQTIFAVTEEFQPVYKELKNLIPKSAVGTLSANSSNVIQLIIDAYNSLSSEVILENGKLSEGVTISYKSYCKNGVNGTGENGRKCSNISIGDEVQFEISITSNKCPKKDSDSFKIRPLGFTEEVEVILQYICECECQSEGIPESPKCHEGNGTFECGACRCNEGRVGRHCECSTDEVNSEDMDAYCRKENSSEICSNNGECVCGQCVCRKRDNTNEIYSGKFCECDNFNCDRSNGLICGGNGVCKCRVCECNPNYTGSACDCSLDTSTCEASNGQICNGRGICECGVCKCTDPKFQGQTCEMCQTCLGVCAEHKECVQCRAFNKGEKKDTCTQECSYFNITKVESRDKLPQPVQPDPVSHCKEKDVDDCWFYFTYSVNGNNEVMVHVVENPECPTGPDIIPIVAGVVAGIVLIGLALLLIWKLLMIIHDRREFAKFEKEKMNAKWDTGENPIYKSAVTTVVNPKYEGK
# Chain of Integrin beta-1 (Homo sapiens) + Integrin alpha-4 (Homo sapiens) (P13612 whole entry, looked up): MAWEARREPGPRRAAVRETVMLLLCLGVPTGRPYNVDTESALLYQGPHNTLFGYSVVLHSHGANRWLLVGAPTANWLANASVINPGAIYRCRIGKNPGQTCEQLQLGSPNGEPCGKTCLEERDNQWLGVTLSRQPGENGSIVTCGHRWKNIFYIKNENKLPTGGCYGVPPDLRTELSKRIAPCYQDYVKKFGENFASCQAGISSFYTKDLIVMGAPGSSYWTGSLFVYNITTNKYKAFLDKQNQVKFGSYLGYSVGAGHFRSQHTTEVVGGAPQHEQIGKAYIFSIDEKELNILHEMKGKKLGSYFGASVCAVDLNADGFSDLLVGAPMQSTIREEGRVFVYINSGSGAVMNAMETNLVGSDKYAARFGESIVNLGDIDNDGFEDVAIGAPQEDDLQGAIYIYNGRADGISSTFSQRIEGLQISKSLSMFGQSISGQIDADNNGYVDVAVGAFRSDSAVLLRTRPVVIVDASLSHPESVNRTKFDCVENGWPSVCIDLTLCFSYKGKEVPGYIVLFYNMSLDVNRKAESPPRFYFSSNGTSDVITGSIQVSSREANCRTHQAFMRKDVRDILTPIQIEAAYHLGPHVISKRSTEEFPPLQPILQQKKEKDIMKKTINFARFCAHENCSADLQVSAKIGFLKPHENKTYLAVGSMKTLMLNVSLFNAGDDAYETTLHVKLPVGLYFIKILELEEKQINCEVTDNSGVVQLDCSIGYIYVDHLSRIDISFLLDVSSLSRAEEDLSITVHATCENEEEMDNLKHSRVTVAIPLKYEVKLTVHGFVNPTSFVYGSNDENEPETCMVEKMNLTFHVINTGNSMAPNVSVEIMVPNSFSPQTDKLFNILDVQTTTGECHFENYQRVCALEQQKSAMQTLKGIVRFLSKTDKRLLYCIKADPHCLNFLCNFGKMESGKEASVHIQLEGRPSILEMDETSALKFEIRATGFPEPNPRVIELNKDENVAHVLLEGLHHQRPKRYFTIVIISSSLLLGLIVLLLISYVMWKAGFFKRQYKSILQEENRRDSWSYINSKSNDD
# [8] = calorie-restriction mimetic ROS inhibitors, yeast – validation compound set, pilot screen (AID 2706;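 active = superoxide response below 65% of plate, a cut near 3 SD across the whole screen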;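 also: yeast exposed to compound for one week at 30 degrees C before staining; 100% = mean of all compound wells on the same plate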); details: S. cerevisiae aging, superoxide DHE fluorescence; at 10 µM; stronger effect = lower value
# [9] = molecular target: Beta-adrenergic receptor kinase 1 (Homo sapiens) (UniProt P25098); test: GRK2 binders displacing RNA aptamer, biochemical, validation, human GRK2, bead flow cytometry (AID 488806); details: bead-bound GRK2, FAM-aptamer displacement, at 10 µM, stronger effect = higher value
# Chain of Beta-adrenergic receptor kinase 1 (Homo sapiens) (P25098 whole entry, looked up): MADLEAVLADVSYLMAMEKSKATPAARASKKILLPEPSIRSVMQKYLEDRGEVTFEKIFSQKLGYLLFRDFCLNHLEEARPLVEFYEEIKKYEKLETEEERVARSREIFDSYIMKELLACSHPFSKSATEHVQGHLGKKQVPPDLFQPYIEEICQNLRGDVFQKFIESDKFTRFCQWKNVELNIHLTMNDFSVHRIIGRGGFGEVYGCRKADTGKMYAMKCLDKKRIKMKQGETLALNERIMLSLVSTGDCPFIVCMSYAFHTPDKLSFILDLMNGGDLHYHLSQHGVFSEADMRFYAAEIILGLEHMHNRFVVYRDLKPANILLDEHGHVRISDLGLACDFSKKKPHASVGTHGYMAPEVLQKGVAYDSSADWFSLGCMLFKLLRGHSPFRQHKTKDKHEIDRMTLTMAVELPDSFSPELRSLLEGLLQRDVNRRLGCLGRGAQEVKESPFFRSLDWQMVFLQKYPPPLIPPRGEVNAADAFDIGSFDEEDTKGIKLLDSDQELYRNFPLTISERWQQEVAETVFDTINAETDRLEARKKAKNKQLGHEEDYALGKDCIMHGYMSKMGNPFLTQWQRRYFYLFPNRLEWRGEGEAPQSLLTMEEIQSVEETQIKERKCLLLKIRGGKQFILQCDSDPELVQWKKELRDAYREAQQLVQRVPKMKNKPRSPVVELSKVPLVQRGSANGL
# [10] = molecular target: Beta-2 adrenergic receptor (Homo sapiens) (UniProt P07550); test: agonist-induced loss of surface beta2AR – cell-based, FAP fluorogen, flow cytometry, validation set, pilot screen (AID 504459;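 active = percent response above 42, roughly 3 SD of non-fluorescent test compounds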;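 also: agonist-driven loss of surface beta2AR via internalization measured by FAP dye flow cytometry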); details: Am2.2-beta2AR cells, at 10 µM, stronger effect = higher value
# Chain of Beta-2 adrenergic receptor (Homo sapiens) (P07550 whole entry, looked up): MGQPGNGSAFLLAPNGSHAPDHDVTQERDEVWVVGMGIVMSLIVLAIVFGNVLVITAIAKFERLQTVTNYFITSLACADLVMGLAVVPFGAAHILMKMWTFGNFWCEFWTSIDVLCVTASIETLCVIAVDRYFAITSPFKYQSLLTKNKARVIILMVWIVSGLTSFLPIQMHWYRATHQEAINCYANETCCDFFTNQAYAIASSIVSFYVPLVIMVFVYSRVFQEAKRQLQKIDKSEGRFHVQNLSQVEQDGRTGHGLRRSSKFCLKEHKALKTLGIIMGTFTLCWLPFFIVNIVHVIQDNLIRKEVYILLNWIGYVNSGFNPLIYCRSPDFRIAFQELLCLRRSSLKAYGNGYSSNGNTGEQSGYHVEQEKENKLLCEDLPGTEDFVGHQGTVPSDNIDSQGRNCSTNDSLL
# [11] = molecular target: AP-2 complex subunit beta (Homo sapiens) (UniProt P63010); test: beta-arrestin/AP2 interaction blockers – biochemical, validation set, GST-AP2 beads, flow cytometry, pilot screen (AID 504541;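 active = inhibition above 54%, about 3 SD of non-fluorescent compounds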;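 also: AP2 carries R879A mutation and is captured from E. coli lysate; bead-bound FITC arrestin peptide fluorescence measuring arrestin peptide binding to AP2; 0% = DMSO wells and 100% = excess unlabeled arrestin peptide control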); details: FITC arrestin peptide, at 10 µM, stronger effect = higher value, AP2 beta2 appendage fragment, R879A mutant
# Chain of AP-2 complex subunit beta (Homo sapiens) (P63010 whole entry, looked up, the tested form may be a part, one chain of several): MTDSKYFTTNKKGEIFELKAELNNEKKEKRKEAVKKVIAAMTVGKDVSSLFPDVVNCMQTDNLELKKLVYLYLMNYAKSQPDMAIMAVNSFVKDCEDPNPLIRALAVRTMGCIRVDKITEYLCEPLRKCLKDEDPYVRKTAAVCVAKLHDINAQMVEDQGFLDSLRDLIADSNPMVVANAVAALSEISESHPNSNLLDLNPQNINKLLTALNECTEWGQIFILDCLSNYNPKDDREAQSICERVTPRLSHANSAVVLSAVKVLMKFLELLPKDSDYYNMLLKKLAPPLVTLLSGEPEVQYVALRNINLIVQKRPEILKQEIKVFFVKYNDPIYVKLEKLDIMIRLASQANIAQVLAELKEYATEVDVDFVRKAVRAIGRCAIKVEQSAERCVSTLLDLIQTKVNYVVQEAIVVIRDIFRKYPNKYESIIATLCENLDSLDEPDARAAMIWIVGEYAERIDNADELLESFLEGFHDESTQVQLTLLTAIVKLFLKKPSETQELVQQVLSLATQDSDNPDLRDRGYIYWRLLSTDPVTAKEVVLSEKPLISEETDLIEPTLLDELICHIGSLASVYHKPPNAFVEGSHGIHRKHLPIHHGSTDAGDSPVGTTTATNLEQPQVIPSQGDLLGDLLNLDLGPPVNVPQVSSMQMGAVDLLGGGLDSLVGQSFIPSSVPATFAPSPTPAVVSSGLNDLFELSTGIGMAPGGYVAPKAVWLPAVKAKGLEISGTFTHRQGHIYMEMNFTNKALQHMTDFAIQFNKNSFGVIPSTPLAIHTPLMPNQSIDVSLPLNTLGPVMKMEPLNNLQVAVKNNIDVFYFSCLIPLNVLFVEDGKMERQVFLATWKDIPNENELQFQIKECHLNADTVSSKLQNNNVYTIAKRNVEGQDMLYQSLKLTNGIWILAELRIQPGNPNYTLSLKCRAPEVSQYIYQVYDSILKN
# [12] = cytosolic pH regulators acting via V-ATPase – S. cerevisiae, pHLuorin, HTS validation (AID 504600; in the data active = response above about 15%;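 also: plate controls were DMSO for no effect and reference compound for full effect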); details: V-ATPase proton transport, at 10 µM, stronger effect = higher value
# [13] = tested on: anti-desmoglein-3 scFv antibody binding to human DSG3; test: blockers of pathogenic pemphigus antibody–desmoglein-3 binding – biochemical, validation compound set, bead-based, flow cytometry, pilot screen (AID 588368;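 active = binding below the plate cutoff, the plate median minus 3 SD, with a reading above zero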;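 also: signal is the median channel fluorescence of bead-bound GFP antibody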); details: Protein G beads, DSG3-Fc, scFv-GFP binding, at 10 µM, stronger effect = lower value
# [14] = Nile Red efflux blockade in pump-expressing yeast – validation compound set, multiplex, phenotypic, pilot screen (AID 588506;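 active = efflux inhibition above 0.42, the validation set average plus 4 SD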;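 also: Nile Red retained in cells so higher fluorescence means more efflux inhibition; 0 = negative control wells and 1 = enniatin B 25 µM full block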); details: S. cerevisiae pump-expressing triplex, Nile Red efflux flow cytometry; at 10 µM; stronger effect = higher value; the pumps come from Candida albicans
# [15] = molecular target: ATP-binding cassette sub-family B member 6 (Homo sapiens) (UniProt Q9NP58); test: blockers of ABCB6-driven porphyrin uptake – K562-ABCB6 cells, flow cytometry, validation set, pilot screen (AID 588550;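 active = inhibition above the screen-wide mean plus 3 SD, about 51%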;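 also: 0% = DMSO wells and 100% = benzethonium chloride 70 µM positive control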); details: K562-ABCB6 porphyrin accumulation, 1 h, at 10 µM, stronger effect = higher value
# Chain of ATP-binding cassette sub-family B member 6 (Homo sapiens) (Q9NP58 whole entry, looked up): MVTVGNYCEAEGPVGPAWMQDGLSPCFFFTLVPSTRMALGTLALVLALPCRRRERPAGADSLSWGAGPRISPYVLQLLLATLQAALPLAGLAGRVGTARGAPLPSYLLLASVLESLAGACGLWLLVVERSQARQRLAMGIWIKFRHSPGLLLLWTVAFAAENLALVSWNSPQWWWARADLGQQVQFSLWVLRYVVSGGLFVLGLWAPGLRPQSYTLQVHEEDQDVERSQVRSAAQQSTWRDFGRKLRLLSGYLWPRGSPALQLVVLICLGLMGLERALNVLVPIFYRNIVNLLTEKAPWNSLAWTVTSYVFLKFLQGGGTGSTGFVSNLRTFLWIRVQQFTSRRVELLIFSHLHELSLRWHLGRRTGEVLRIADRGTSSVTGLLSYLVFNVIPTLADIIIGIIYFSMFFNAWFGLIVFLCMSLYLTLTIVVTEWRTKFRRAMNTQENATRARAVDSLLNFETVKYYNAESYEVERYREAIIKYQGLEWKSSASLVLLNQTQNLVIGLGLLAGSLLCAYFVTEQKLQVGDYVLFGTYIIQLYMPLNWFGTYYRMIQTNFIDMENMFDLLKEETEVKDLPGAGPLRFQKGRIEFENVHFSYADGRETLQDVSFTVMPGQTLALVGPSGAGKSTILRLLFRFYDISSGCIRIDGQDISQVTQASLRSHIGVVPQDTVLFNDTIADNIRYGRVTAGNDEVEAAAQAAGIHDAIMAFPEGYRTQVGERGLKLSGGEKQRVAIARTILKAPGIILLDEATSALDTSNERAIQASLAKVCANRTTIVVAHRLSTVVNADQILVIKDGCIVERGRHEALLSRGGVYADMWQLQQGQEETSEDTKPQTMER
# [16] = AML differentiation inducers, ER-HoxA9 marrow cells – cell-based, GFP/MAC1 double positive, flow cytometry, validation set, primary screen (AID 588685;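 active = differentiation response of at least 50%, scaled between solvent and reference control, from cells with both markers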;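 also: compound exposure lasts four days before antibody staining and flow analysis; 0% = DMSO wells and 100% = 5 µM fulvestrant positive control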); details: stronger effect = higher value, normalized: vehicle 0, fulvestrant 100
SMILES,percent of DMSO control GFP [1],GFP response vs DMSO [2],percent response of DMSO control [3],GFP response vs DMSO [4],"GFP response, % of DMSO [5]",double positive events [6],vesicle binding response [6],inhibition [7],superoxide response (% of plate) [8],aptamer binding inhibition [9],response [10],inhibition [11],response [12],binding (% of control) [13],efflux inhibition (fraction of control) [14],inhibition [15],differentiation response [16]
COCCNC(=O)CSc1ccc(Cl)cc1,104% (inactive),106% (inactive),105% (inactive),88.7% (inactive),103% (inactive),62.8%,245% (inactive),-0.45% (inactive),112% (inactive),1% (inactive),-6.87% (inactive),7.8% (inactive),-1.2% (inactive),92% (inactive),0.14 (inactive),10% (inactive),-12.5% (inactive)
Cc1nc2ccccc2n1CC(O)Cn1c2ccccc2c2ccccc21 (stereo not drawn),90.9% (inactive),115% (inactive),101% (inactive),78.7% (inactive),91.9% (inactive),62.2%,174% (inactive),4.52% (inactive),97.8% (inactive),2% (inactive),8.04% (inactive),-4.66% (inactive),-1.44% (inactive),104% (inactive),0.19 (inactive),9% (inactive),-1.64% (inactive)
O=C1NC(=O)C(c2ccccc2)(c2ccccc2)N1,102% (inactive),107% (inactive),93.9% (inactive),93.3% (inactive),99.6% (inactive),58.7% and 60.5%,114% (inactive) and 142% (inactive),20.4% (inactive) and -2.11% (inactive),102% (inactive) and 98.5% (inactive),-2% (inactive) and 2% (inactive),5.51% (inactive),1.12% (inactive) and -5.85% (inactive),8.2% (inactive) and -0.2% (inactive),97% (inactive) and 99.3% (inactive),-0.44 (inactive) and 0.29 (inactive),11% (inactive) and 12% (inactive),-0.18% (inactive) and -8.27% (inactive)
NC(CO)C(=O)NNCc1ccc(O)c(O)c1O (stereo not drawn),98.4% (inactive),98.7% (inactive),98.6% (inactive),91.5% (inactive),96.5% (inactive),65.1%,130% (inactive),13.7% (inactive),92.9% (inactive),8% (inactive),8.54% (inactive),62.4% (active),-0.21% (inactive),60.7% (active),0.66 (active),5% (inactive),-8.96% (inactive)
O=C(/C=C/c1ccccc1)NC(=O)c1ccccc1O,106% (inactive),104% (inactive),104% (inactive),121% (inactive),94.2% (inactive),59.9%,128% (inactive),4.27% (inactive),111% (inactive),-4% (inactive),5.9% (inactive),15.2% (inactive),-7.97% (inactive),102% (inactive),0.07 (inactive),0% (inactive),-10.4% (inactive)
COc1cccc(OCC(O)CO)c1 (stereo not drawn),97.6% (inactive),91.9% (inactive),107% (inactive),78.6% (inactive),91.6% (inactive),58.2%,160% (inactive),0.94% (inactive),94.9% (inactive),4% (inactive),3.25% (inactive),11.4% (inactive),-1.06% (inactive),99.9% (inactive),-0.1 (inactive),1% (inactive),-4% (inactive)
CCCC(=O)O[C@]1(C(=O)CCl)[C@@H](C)C[C@H]2[C@@H]3CCC4=CC(=O)C=C[C@]4(C)[C@@]3(F)C(=O)C[C@@]21C,93.7% (inactive),134% (inactive),111% (inactive),85.8% (inactive),87.3% (inactive),65.1%,147% (inactive),1.61% (inactive),98.4% (inactive),3% (inactive),-4.94% (inactive),11.3% (inactive),-7.84% (inactive),94.1% (inactive),0.23 (inactive),8% (inactive),0% (inactive)
CC1(C#CC[N+]2(C)CCCCC2)CCC2C(O1)c1ccccc1OC2(C)C (stereo not drawn),103% (inactive),102% (inactive),107% (inactive),91.5% (inactive),106% (inactive),60.2%,95.6% (inactive),-6.45% (inactive),101% (inactive),-11% (inactive),5.86% (inactive),-11.4% (inactive),2.59% (inactive),101% (inactive),0.07 (inactive),-6% (inactive),-10.4% (inactive)
C=CCOc1ccc(C(=O)CC)cc1OC,102% (inactive),105% (inactive),104% (inactive),106% (inactive),98.6% (inactive),60%,174% (inactive),8.29% (inactive),103% (inactive),1% (inactive),2.91% (inactive),-8.48% (inactive),9.51% (inactive),106% (inactive),0.03 (inactive),-4% (inactive),-6.03% (inactive)
